Assay outcomes (PubChem)
Pf Dd2 growth = Plasmodium falciparum Dd2 growth inhibition | P. falciparum Dd2 growth, SYBR Green, 72 h | Potency, µM (series often up to 28.9 µM), for inactives: at the highest dose activity, negative = inhibition, actives largely listed as inhibitors | actives 4.3% (n = 120,000) | AID 1347417; active = well fitted inhibition curve with a large enough effect;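 also: plate controls were DMSO vehicle for no effect and reference drug for full effect; nearly all actives have a fitted effect of over 65% in size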
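Infected erythrocytes (Dd2, 0.3% parasitemia, 2.5% hematocrit final) are added to compound in RPMI-1640/Albumax II medium, grown 72 h at 37C in low oxygen, then lysed with saponin/Triton-X containing SYBR Green and read by fluorescence.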
An asterisk follows results filed as active; i = inactive; ! = a repeat was not active; [ ] = remark or other dose. The full list was thinned out, with hits kept by preference. Potency is read from the fitted curve at half-maximal effect.

SMILES	Pf Dd2 growth
CCc1nn(CC(=O)NCCCN2CCN(C)CC2)c(=O)c2cc3occc3n12	57.2%
COc1ccc(-c2csc(=Nc3ccccc3)n2CCO)cc1F	i
CCn1cc(-c2ccc(OC)cc2)cc1C(=O)O	i
CCN1c2cc(C(=O)Nc3ccc(OC)c(OC)c3)ccc2C(=O)N2CCCC21 (stereo not given)	-10.0%
COc1cc(-c2onc(C)c2C(=O)NCCc2ccc(F)cc2)cc(OC)c1OC	i
COCCN1CC2(CCC1=O)CCN(C(=O)C1CC=CCC1)CC2 (stereo not given)	-1.9%
COc1ccccc1CC(=O)N1CCC(n2nccc2NC(=O)c2ccccc2C)CC1	-18.4%
O=C(CCS(=O)(=O)c1cc(Br)cc2c1N(C(=O)C1CC1)CC2)NCc1ccc(Cl)cc1	6.31µM*
O=[S+]1([O-])NC2(CCCN(Cc3ccc(C(F)(F)F)cc3)C2)COc2ccccc21 (stereo not given)	0.4%
CCc1noc(-c2cn(C3CCN(C(=O)c4cccc(Br)c4)C3)nn2)n1 (stereo not given)	i
Cc1cc(CNC(=O)c2ccc(S(N)(=O)=O)cc2)c2[nH]c(C)c(C)c2c1	-14.2%
CCC1=C(C(=O)OC)C(c2ccccc2F)N2C(CC(=O)N3CCCC3)=CSC2=N1 (stereo not given)	-12.2%
Cc1nccn1Cc1nnc(C2CCN(C(=O)c3cnccn3)CC2)n1C	23.8%
Cc1nc2c(c(-c3ccc(O)cc3)n1)CN(Cc1ccc(F)cc1)CCC2	i
CO[C@H]1C(=O)N(C2CCN(S(=O)(=O)c3ccc(C#N)cc3)CC2)[C@H]1c1ccncc1	6.2%
COCCNc1nc(-c2c(C)noc2C)cc2cc(C(C)C)oc12	-7.6%[44.1 µM]
COc1ccc(CNC(=O)[C@H]2CCC[C@H]2NC(=O)c2cnc(C)cn2)cc1	16.3%
COc1cccc(C(=O)N2CCC(N3C[C@H](O)C[C@H]3C(=O)N3CC=C(c4ccccc4)CC3)CC2)c1	0.891µM*
COCC1CN(C(=O)Cc2ccccc2F)CC12CCNCC2 (stereo not given)	i
C=CCN(Cc1ccccc1OC)C(=O)c1cnn(CCC)c1C	-11.4%
CCC(CC)n1c(=O)n(CCCc2cccnc2)c2cc(C(=O)O)cnc21	-9.4%
CC(C)N1CC2CCC(C1)N2CC1CCCC1	-37.6%[44.1 µM]
CCCCNC(=O)c1cc(NC(=O)CC)cc2nc(C)ccc12	-1.6%
O=C(c1nc(-c2cccc(C(F)(F)F)c2)c2ccccn12)N1CCN(c2ncccn2)CC1	-1.6%
COCCCNC(=O)c1ccc(-n2c(-c3ccccc3)cc3c2CCCCC3)cc1	5.01µM*
SMILES	Pf Dd2 growth
CCOc1ccc(-c2nnc(SCC(=O)NC3CCCC3)nc2-c2ccc(OCC)c(OC)c2)cc1OC	90.6%
Cc1nnc(SCC(=O)Nc2ccc(N(C)C)cc2)[nH]c1=O	11.2µM*
O=C1CCN(S(=O)(=O)c2ccccc2)CCCN(C(=O)Nc2ccc3c(c2)OCCO3)CCN1	3.8%
Cc1ccc(S(=O)(=O)N(C)CC2CCOCC2)cc1C	5.5%
CCc1ccc(NS(=O)(=O)c2ccc3[nH]c4c(c3c2)CCCCCC4)cc1	14.1%
Cc1cnc(C(=O)N2CCC(Cc3ccc(C(N)=O)cc3)CC2)cn1	30.3%
CS(=O)(=O)N1CCc2n[nH]c(=O)n2CC1	4.8%
O=C(NC(c1ccccc1)c1ccccc1)c1cnc2c(c1)N(C(=O)Cc1ccc(O)cc1)CCC2	12.6µM*
Cc1cccc(C)c1-c1nc(C(=O)NCc2ccc3c(c2)OCO3)n2ccccc12	-9.5%
Cc1nn(C)c2nc(-c3ccccn3)nc(NCC(c3ccco3)N(C)C)c12 (stereo not given)	8.91µM*
CN1CCN(CCCNC(=O)Cn2c(-c3cccs3)cc3cc(Cl)ccc32)CC1	12.6µM*
CC(=O)N1CC2(Cc3ccccc31)CN(C(=O)C1CCCC1)C2	-23.3%[44.1 µM]
O=C1NCC2(CCCN(C(=O)CCc3ccc(=O)[nH]n3)C2)O1 (stereo not given)	-6.5%
COCCNC(=O)Cn1cnc2sc(C)c(S(=O)(=O)N3CCN(c4ccccc4OC)CC3)c2c1=O	4.0%
COc1ccc(CC(=O)NCCc2csc(-c3cccc(C)c3)n2)cc1	12.6µM*
CCOC(=O)N1CCc2c(sc3c2c(=O)n(-c2ccc(Cl)cc2)c(=O)n3Cc2cccc(C)c2)C1	-6.5%
O=C(c1ccc2c(c1)N(Cc1ccc(F)cc1Cl)C(=O)c1ccccc1S2)N1CCC2(CC1)OCCO2	i
CCOC(=O)C1CCCCN1C(=O)c1cn(C(c2ccccc2)c2ccccc2)nn1 (stereo not given)	-13.5%
c1cnc2[nH]cc(-c3nc4ccncc4[nH]3)c2c1	10µM*!
CCOc1cc(C(=O)N2CCN(c3cc(-c4ccc(Cl)cc4)[nH]n3)CC2)cc(OCC)c1OCC	-4.4%
Cc1nc2c(NS(=O)(=O)c3ccc(Cl)cc3)cccn2n1	-3.3%
COc1cc(C)sc1C(=O)N1CCOCC1CC(=O)NCc1cccnc1 (stereo not given)	-10.8%
Cc1ccc(Cl)cc1N1CCN(C(=O)C2CCN(S(=O)(=O)c3ccc4c(c3)oc(=O)n4C)CC2)CC1	i
CCCNC(=O)N1CCC2(CCCCO2)CC1	13.4%
COc1cccc(-c2cccc(COc3cnc4c(ccn4CC(=O)O)c3)c2)c1F	i
SMILES	Pf Dd2 growth
O=C(CC[C@H]1NC(=O)c2ccccc2NC1=O)Nc1nc2c(s1)CCC2	-22.5%
CN1CCC(N2CC[C@H](c3nnc(-c4ccc(N(C)C)cc4)o3)C2)CC1	i
O=C(NCCc1cccs1)c1ccc(Cn2c(SCc3ccccc3)nc3cccnc32)cc1	11.2µM*
Cc1cc(OC2CN(Cc3ccnn3C)C2)ccc1F	i
CC(C)CN1C(=O)c2cccn2CC1CNC(=O)Cc1cccc(F)c1 (stereo not given)	-14.6%
COc1cc(C2CC(=O)N(Cc3ccc(F)cc3)c3ccccc3S2)cc(OC)c1OC (stereo not given)	1.12µM*
CCN(CC1CCCO1)C(=O)C1CCN(c2nc(-c3ccccc3)nc3c2CCC3)CC1 (stereo not given)	11.2µM*
O=C(N[C@H]1CCN2C(=O)N(c3ccc(F)c(Cl)c3)C(=O)[C@@H]2C1)c1cccs1	i
COc1ccc(-c2csc3ncnc(Nc4cc(OC)cc(OC)c4)c23)cc1	i
C=CCNC(=O)CCc1c(C)nn(-c2ccccc2)c1Oc1ccccc1	-21.7%
CCCCC(=O)Nc1ccc(C)cc1NC(=O)COc1cccnc1	-6.9%
CCOC(=O)c1cccc(NC(=O)C2CCCN(S(=O)(=O)c3cc(Br)cc4c3N(C(=O)CC)CC4)C2)c1 (stereo not given)	-23.3%
Cc1cccc2c1nc1n2[C@@H](CNCc2ccc(S(C)(=O)=O)cc2)COC1	i
COc1ccc(CNC(=O)c2cc3cc4ccc(C)cc4nc3o2)cc1	i
